# Some of the results follow. The source made the active and inactive calls. No rule for the calls is given here.
# Test: molecules binding r(CAG) RNA repeats, late stage dose response, late-stage follow-up, biochemical, fluorescence, dose response, powder samples (AID 720651)
# Conditions: r(CAG) RNA TO-PRO-1 dye displacement
structure (smiles),measurement,value
O=C1CC(=O)N(Cc2ccccc2)C(=O)N1CCCCCCN1C(=O)CC(=O)N(Cc2ccccc2)C1=O,IC50,1.44 µM (active)

# Reference: PubChem BioAssay AID720651 (The Scripps Research Institute Molecular Screening Center, 2013)
